The text below walks through data of PubChem BioAssay AID2315 (National Center for Advancing Translational Sciences (NCATS), 2010).

Among all 290,000 compounds or so, about 27,000 (9.3%) were called active. For the sample, actives were picked, then their nearest neighbours and some compounds at random. Values without a mark were called inactive. No stated cut-off is given here; in the data, active means inhibition mostly above about 28% (no sharp cut-off); inactive means mostly below about 43%.

This experiment in a line: A qHTS for Small Molecule Inhibitors of Shiga Toxin. On inhibition: 0% is about no effect. The settings on record: Vero cells, Shiga toxin protein synthesis inhibition reporter; at 38.7 µM, active compounds read high. Background: In qHTS, concentration-response curves come from the screen itself.
As to `COc1ccc(CNC(=O)C(NS(=O)(=O)c2cccc3nsnc23)C(C)C)cc1` (stereo not drawn), the inhibition was -7.36%.
For the compound `CCOC(=O)c1cccc(NC(=O)C2CCN(c3ncnc4c3nc3n4CCCCC3)CC2)c1`, the inhibition was 10.8%.
The value for `Cc1ccc2c(c1)N(CC(=O)NCCc1ccc(Cl)cc1)C(=O)c1cccnc1O2` was 4.91%; that for `COC(=O)c1ccc(CNC(=O)c2ccc3oc(C(C)C)nc3c2)cc1` was 71.8% (active); that for `O=C(N/N=C/c1sc(N2CCCCC2)nc1-c1cccs1)c1cccnc1` was -9.51%.
The value for `CN(c1ccc(OCC(=O)O)cc1)S(=O)(=O)c1ccc2ccccc2c1` was -4.36%; that for `CN(C)c1ccc(/C=C/C(=O)c2ccc(O)cc2)cc1[N+](=O)[O-]` was 48.8% (active); that for `C=CCNC(=O)COc1coc(CN2CCN(Cc3ccccc3)CC2)cc1=O` was -1.93%.
Turning to `COc1ccc(/C=N/Nc2nc3ccccc3o2)cc1OC`, the inhibition is 101% (active).
Take `Cc1ccc(-c2nc3ccccc3[nH]2)cc1NC(=O)c1sc2ccccc2c1Cl`: the inhibition was -6.19%.
For the compound `CCOc1ccccc1CNS(=O)(=O)c1cc(-c2cc(C)no2)ccc1C`, the inhibition is -5.31%.
For `COc1cccc(/C=N/Nc2cc(C)nc(-c3ccccc3O)n2)c1O`, the inhibition was 38.3% (active).
As to `COc1ccc(NS(=O)(=O)c2cc3c(cc2C)N(C(C)=O)CCO3)cc1`, the inhibition is 0.181%.
Turning to `CC1CCN(C(=O)CCNC(=O)c2ccccc2)CC1`, the inhibition was 43.4% (active).
Take `CCOc1ccccc1NS(=O)(=O)c1cc2c3c(c1)C(C)C(=O)N3CCC2` (stereo not drawn): the inhibition is -4.9%.
The figure for `O=C1COc2ccc(S(=O)(=O)NCCc3ccc(Cl)cc3)cc2N1` is 2.79%; for `Cn1ncc(Br)c1C(=O)NCc1cccs1` it is 20.7%; for `CN(c1ccccc1)S(=O)(=O)c1ccc(NC(=O)COc2ccccc2)cc1` it is -5.47%.
For `CCC(C)N1C(=S)SC(C)(C)C1N(O)C(=O)NC1CCCCC1` (stereo not drawn), the inhibition was -10.6%.
The figure for `Cc1nc(CN(C)C(=O)CC2C(=O)NCCN2Cc2ccc(F)cc2)cs1` (stereo not drawn) is -21.9%.
Regarding `COc1ccc(N2C(=O)NC(NS(=O)(=O)c3ccc(Cl)cc3)(C(F)(F)F)C2=O)cc1` (stereo not drawn), the inhibition was -3.26%.
The value for `O=C(O)c1ccc2c(=O)n3c(nc2c1)/C(=C/c1ccc(OC(F)F)cc1OC(F)F)CC3` was 1.37%.
As to `Cn1c(NC(=O)c2ccccc2)nc2ccccc21`, the inhibition was 43.5% (active).
The value for `CC(C)c1ccccc1OCC(O)CN(CC(O)COc1cccc2ccccc12)C(C)C` (stereo not drawn) was -14.8%.
Consider `O=C(CN(C(=O)c1csnn1)c1cccc(Cl)c1)NC1CCCC1`, for which the inhibition is 13.6%.
Regarding `Cc1cccc(-n2c(C)nc3cc(C(=O)N4CCC5(CC4)OCCO5)ccc32)c1`, the inhibition is 13.6%.
The value for `Cc1ccc2c(c1)N(CC(=O)N1CCC(O)CC1)C(=O)CO2` was 1.8%.
Regarding `C/C=C/C(=O)OCc1csc(CC(=O)Nc2ccccc2C)n1`, the inhibition is -12.5%.
The figure for `O=C(Cn1ncc2c3ccccc3n(Cc3ccccc3)c2c1=O)NCc1ccccn1` is 16.1%.
As for `Cc1cccc(OCC(=O)Nc2ccccc2F)c1`, the inhibition is 74.7% (active).
Consider `CC(C)[C@H](NC(=O)OCc1ccccc1)C(=O)OCc1ccccc1`, for which the inhibition was 25.1%.
Take `Cc1cc2ccccn2c1C(=O)c1cccc(F)c1`: the inhibition was 21%.
Take `CCOc1ccc(N/C(N)=N/c2nc(C)c(C)c(=O)[nH]2)cc1`: the inhibition is 0.318%.
The figure for `Nc1ccc(N=Nc2ccccc2Cl)c(N)n1` is 105% (active).
Turning to `CC1CCCCC1NC(=O)/C(C#N)=C/C=C/c1ccccc1[N+](=O)[O-]` (stereo not drawn), the inhibition was 52.2% (active).
The value for `O=C(COc1cccc(Cl)c1)NCc1ccccc1` was 15%.
`COc1cc(-c2c(-c3ccc4c(c3)OCO4)noc2C)ccc1F`: the inhibition is 48.8% (active).
Turning to `O=S(=O)(Nc1ccc2[nH]ncc2c1)c1ccccc1Cl`, the inhibition was -6.01%.
Turning to `CC(C)(C)c1ccc(C(=O)N2CCN(CCNC(=O)C(=O)Nc3ccc(F)cc3)CC2)cc1`, the inhibition is -6.99%.
The figure for `COc1cccc(/C=N\NC(=O)C2=NNC(=O)C2C)c1O` (stereo not drawn) is 66.4% (active); for `Cc1c2cnn(CC(=O)NCc3ccccn3)c(=O)c2c(C)n1Cc1ccc(Cl)cc1` it is -4.19%; for `CC1CCC(NC(=O)CN(C)S(=O)(=O)c2ccc3c(c2)c(=O)n(C)c(=O)n3C)CC1` (stereo not drawn) it is -2.58%.
The value for `O=C(Nc1cccc(F)c1)NC1CCCCCCC1` was 159% (active); that for `COc1cc(OC)cc(C(=O)Nc2nnc(SCC(=O)NCC3CCCO3)s2)c1` (stereo not drawn) was 4.36%.
On to `COc1ccc2c3c(c(=O)oc2c1)C1O[C@](CCCCN2C(=O)c4ccccc4C2=O)(Cc2c1ccc1ccccc21)O3`, for which the inhibition result was “inactive”.
In the case of `CN(C(=O)c1cccc([N+](=O)[O-])c1)c1ccccc1C(=O)NCc1ccccc1`, the inhibition is -10.6%.
With `O=C(COC(=O)c1cc2c(s1)CCCC2)NCc1ccccc1Cl`, the inhibition was 7.81%.
The value for `O=C(OC1CCOC1=O)c1ccc(-c2nc3ccccc3s2)s1` (stereo not drawn) was 38.6% (active); that for `COc1cccc(C(=O)c2sc3nc(-c4ccccc4)cc(C(F)(F)F)c3c2N)c1` was -1.9%; that for `Cc1ccc(S(=O)(=O)N(CC(O)CN2C(=O)NC(C)(C)C2=O)c2cccc([N+](=O)[O-])c2)cc1` (stereo not drawn) was -12.9%.
The figure for `COc1ccccc1-n1c(C)nc2cc(C(=O)NCc3ccc4c(c3)OCO4)ccc21` is 11.2%.
As to `CC1(C)CC(=O)C/C(=N\NC(=O)c2cccs2)C1`, the inhibition is 18.8%.
As to `Cc1c(C(=O)N2CC(C)OC(C)C2)sc2nc(-c3ccccc3)cn12` (stereo not drawn), the inhibition was 64.7% (active).
The value for `O=C(NCCCn1ccnc1)C(=O)c1cn(CC(=O)N2CCCCCC2)c2ccccc12` was -6.62%.
For the compound `CC(C)c1ccc(Nc2ncccc2C#N)cc1`, the inhibition is 52.3% (active).
Consider `CC(NC(=O)CCCC1CCCCC1)c1ccc(S(N)(=O)=O)cc1` (stereo not drawn), for which the inhibition is -5.49%.
Take `O=S(=O)(Cc1nnnn1-c1ccc(Br)cc1)c1ccc(F)cc1`: the inhibition was -1.52%.
Consider `CCOC(=O)C1CCN(c2ccc(C(=O)O)cc2[N+](=O)[O-])CC1`, for which the inhibition was -7.98%.
The value for `COCC(=O)N1CCCC(C(=O)c2ccc(C(F)(F)F)cc2)C1` (stereo not drawn) was -8.8%; that for `COc1ccc(C2CC(c3ccccc3)=NN2C(=O)CSc2nccc(=O)[nH]2)cc1` (stereo not drawn) was 50.8% (active); that for `O=C(Nc1cccc(Cl)c1)c1cc(S(=O)(=O)N2CCCCC2)c[nH]1` was -7.57%.
For `Cc1ccc(NC(=O)CN(C)CC(=O)Nc2cccc(F)c2)cc1[N+](=O)[O-]`, the inhibition was 14.5%.
As for `Cc1c(C(=O)OC(C)C)sc(NC(=O)c2cccnc2)c1C#N`, the inhibition was 30.6%.
As for `CC(=O)Oc1ccccc1C1=NN(C(C)=O)C(c2ccccc2)C1` (stereo not drawn), the inhibition was 18.4%.
Regarding `O=C(CCC(=O)N/N=C/c1ccc(Br)o1)N/N=C/c1ccc(Br)o1`, the inhibition was 5.62%.
Turning to `O=C(Oc1ccc([N+](=O)[O-])cc1)c1ccc2ccccc2n1`, the inhibition is -35.6% (active).
Regarding `Cc1ccc(N2NC(=O)/C(=C/C=C/c3ccco3)C2=O)cc1C`, the inhibition is 20.9%.
Regarding `Cc1cccc(NC(=O)c2cccnc2Cl)n1`, the inhibition was 21.6%.
For the compound `COc1ccc(/C=N/NC(=O)c2ccccc2)cc1OS(=O)(=O)c1ccccc1`, the inhibition is 59.1% (active).
The value for `Cc1noc(NS(=O)(=O)c2ccc(NC(=O)C34CCC(CC3)C4)cc2)c1C` was 0.59%; that for `Cc1ccc2nc(-c3ccncc3)cc(C(=O)Nc3ccc4c(c3)OCCO4)c2c1` was 9.13%.
In the case of `COc1cccc(C(=O)NC(=O)Nc2nc(C)cc(C(F)(F)F)n2)c1`, the inhibition was 4.77%.
Take `Cc1cc(Nc2ccccc2)n(CCC#N)n1`: the inhibition was -1.92%.
For the compound `OC(CNCC1CCCO1)Cn1c2ccc(Br)cc2c2cc(Br)ccc21` (stereo not drawn), the inhibition was -17.6%.
In the case of `O=C1CSC(=S)N1/N=C/c1ccc(O)c([N+](=O)[O-])c1`, the inhibition is 34.5%.
On to `COc1cc(NC(=O)C2=CC(c3ccc(C)cc3)=NS(=O)(=O)N2C)cc(OC)c1OC`, for which the inhibition is 7.86%.
On to `C=C(C)C(=O)Nc1cccc(C(C)=O)c1`, for which the inhibition is -10.8%.
For `CN(C(=O)c1cccc(OC2CCN(S(=O)(=O)N(C)C)CC2)c1)C1CCOC1` (stereo not drawn), the inhibition is 21.6%.
For `CC(=O)c1nn(-c2cccc(Br)c2)cc1C(=O)c1cccc2ccccc12`, the inhibition is -19.7%.
For the compound `Cc1c(CN2CCC(n3nccc3NC(=O)CCc3ccccc3)CC2)cnn1C`, the inhibition was 4.45%.
Take `Cc1c(Br)c([N+](=O)[O-])nn1CC(=O)Nc1sc2c(c1C(=O)OC(C)C)CCC(C)C2` (stereo not drawn): the inhibition was -7.24%.
Regarding `COc1cc(/C=N/O)ccc1OCc1ccc([N+](=O)[O-])cc1`, the inhibition is 82.1% (active).
Consider `O=C(Nc1ccccc1)/C(=C\c1ccco1)NC(=O)c1ccco1`, for which the inhibition was 14.3%.
As to `Cc1ccc(-n2nc3c(=O)n(C(C)C(=O)NCc4ccc5c(c4)OCO5)nc(C)c3c2C)cc1` (stereo not drawn), the inhibition was -4.41%.
The value for `O=C(CSc1ccc(-c2ccco2)nn1)NCc1ccc2c(c1)OCO2` was 25%.
As for `CC(=O)N1CCCc2cc(S(=O)(=O)N3CCCC(C(=O)N4CCN(c5cccc(Cl)c5)CC4)C3)ccc21` (stereo not drawn), the inhibition was -12.3%.
The figure for `COc1ccc(CCNC(=O)c2nnc(CS(=O)(=O)c3ccccc3)o2)cc1OC` is 5.82%; for `O=C(CN1CCN(c2ccccn2)CC1)NC1CCCCC1` it is -9.42%.
With `COc1ccc([N+](=O)[O-])cc1NCC(=O)c1ccc(C)cc1`, the inhibition was 17.1%.
As for `Cc1cccc(N=C2NC(=O)/C(=C/c3cn(C)c4ccccc34)S2)c1`, the inhibition is -7.28%.
Consider `COc1ccc(CCNS(=O)(=O)c2cc3c(cc2C)NC(=O)CO3)cc1OC`, for which the inhibition is 14.5%.
As to `CN(CCc1ccccc1)c1ccc([N+](=O)[O-])cn1`, the inhibition was -3.15%.
Consider `O=C(CN1C(=O)NC2(CCCCC2)C1=O)NCCc1c[nH]c2ccccc12`, for which the inhibition was -14%.

In general, inhibition refers to the drop in the measured response relative to a control, in per cent.
